PubChem BioAssay (NCATS)
Results filed as inconclusive are left out. Activity calls are given as the source filed them. Unless noted, calls come from the whole dose curve; as a rule, active = well fitted curve in the direction sought with a large enough effect; inconclusive = small, poorly fitted or top-dose-only effect, or another doubt; inactive = no such curve, though single readings can be large; an effect the other way counts as inactive or inconclusive.

Legend:
[1] = Cell Viability - MRC5 (AID 434; calls by dose curve;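 note: potency is the fitted concentration of half-maximal effect; cells exposed to compound for 40 hours at 37 °C; potency reflects cytotoxicity seen as loss of intracellular ATP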); conditions: MRC5 lung fibroblast viability, qHTS
How it was run: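 AC50 values come from Hill-equation fits of intracellular ATP loss, measured by CellTiter-Glo luminescence. Normal lung fibroblasts (MRC5) had 40 hr compound treatment at 37 C, normalized between DMSO and 100 uM tamoxifen.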

[2] = Cell Viability - HUV-EC-C (AID 542); conditions: HUV-EC-C endothelial cell viability, qHTS; series mostly up to 92.2 µM;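 note: cells exposed to compound for 40 hours; nearly all actives have a fitted effect of over 35% in size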; note: potency is the fitted concentration of half-maximal effect
How it was run: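 CellTiter-Glo luminescence measured ATP loss in HUV-EC-C cells (1000/well) after 40 hr compound exposure at 37 °C, in complete culture medium. Concentration-response data were Hill-fitted to give AC50.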

[3] = Cellular Toxicity (caspase-3) HepG2 (AID 654); conditions: HepG2 caspase-3 activation, luminescence; series mostly up to 92.2 µM; note: potency is the fitted concentration of half-maximal effect;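 for caspase-3 activation: cells exposed to compound for 16 hours before reading; 0% = DMSO alone and 100% = caspase signal from 100 µM tamoxifen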
How it was run: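 Caspase 3/7 activation is measured as a luminescence increase (aminoluciferin substrate) after 16 h compound exposure of human hepatocarcinoma HepG2 cells. AC50 values are Hill fits, scaled between DMSO baseline and 100 uM tamoxifen stimulation.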

[4] = Cellular Toxicity (caspase-3) HUV-EC-C (AID 656); conditions: HUV-EC-C cells, caspase-3 activation (apoptosis); series mostly up to 92.2 µM
How it was run: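 HUV-EC-C cells (1000/well) in complete medium, compound-treated 16 h at 37 °C; caspase-3/7 activity read by Caspase-Glo 3/7 luminescence. Normalized to DMSO (basal) and 100 uM tamoxifen (100%); AC50 from Hill-equation concentration-response fits.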

[5] = Cellular Toxicity (caspase-3) SHSY5Y (AID 657); conditions: SH-SY5Y caspase-3 activation; series mostly up to 91.7 µM; note: potency is the fitted concentration of half-maximal effect
How it was run: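 SH-SY5Y human neuroblastoma cells, 1500/well, exposed to compound for 16 hours at 37 °C in complete medium. Caspase-3/7 activity read by Caspase-Glo luminescence after 1 hr at room temperature, normalized to DMSO and 10 uM staurosporine; AC50 from Hill fit.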

[6] = Cellular Toxicity (caspase-3) MRC-5 (AID 659); conditions: MRC-5 cells, luminescence, normalized: DMSO 0%, 10 µM staurosporine 100%; series mostly up to 91.7 µM
How it was run: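 Luminescent Caspase-Glo 3/7 read-out (1 h, room temperature) after a 16 h, 37 °C compound exposure of MRC-5 lung fibroblasts at 1500 cells/well. Concentration-response AC50 from Hill equation; 0% DMSO, 100% 10 uM staurosporine.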

[7] = Cellular Toxicity (caspase-3) Mesangial (AID 660); conditions: mesangial cells, normalized: DMSO 0%, 100 µM tamoxifen 100%; series mostly up to 91.7 µM;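 note: cells exposed to compound for 16 h before the caspase read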
How it was run: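 Caspase 3/7 activation measured by Caspase-Glo 3/7 luminescence (20 min, room temperature) following 16 h exposure of mesangial cells (1000/well); AC50 from Hill-equation fit, normalized to DMSO and 100 uM tamoxifen.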

[8] = Cellular Toxicity (caspase-3) SK-N-SH (AID 661); conditions: SK-N-SH caspase-3 activation, qHTS, DMSO as zero, staurosporine as full; series mostly up to 91.7 µM
How it was run: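 Caspase 3/7 activation was read by luminogenic substrate cleavage after 16 hour treatment of SK-N-SH cells. Signal was scaled between DMSO and 10 uM staurosporine, and concentration-response data were fitted with the Hill equation for AC50.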

[9] = Cellular Toxicity (caspase-3) H-4-II-E (AID 663); conditions: H-4-II-E rat hepatoma; Potency: caspase-3 activation; series mostly up to 92.2 µM;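 note: cells exposed to compound for 16 hr before readout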
How it was run: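 Caspase 3/7 activation measured by luminescent aminoluciferin substrate cleavage after 16 hr compound treatment of H-4-II-E cells in complete medium. Increase normalized between DMSO (basal) and 100 uM tamoxifen (100%); Hill-equation AC50 from concentration-response.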

[10] = Cellular Toxicity (caspase-3) N2a (AID 665); conditions: N2a cells, luminescence, normalized: DMSO 0%, 10 µM staurosporine 100%; series mostly up to 92.2 µM;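 note: compound exposure lasted 16 h at 37 °C before readout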
How it was run: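 Caspase-3/7 activation measured as luminescence from Caspase-Glo reagent (1 h, room temperature) after 16 h compound exposure of mouse N2a cells. AC50 values from Hill-equation concentration-response, scaled between DMSO and 10 uM staurosporine.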

[11] = Cellular Toxicity (caspase-3) NIH 3T3 (AID 666); conditions: NIH 3T3 caspase-3 activation, apoptosis/toxicity, 0% DMSO, 100% is 100 µM tamoxifen; series mostly up to 92.2 µM;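 note: 0% = DMSO basal and 100% = 100 µM tamoxifen stimulation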
How it was run: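 Caspase-Glo 3/7 luminescence reported caspase activation in 1000 NIH 3T3 cells/well after 16 h compound exposure at 37 C. DMSO set basal and 100 uM tamoxifen set 100% stimulation; concentration-response modeled with the Hill equation for AC50.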

[12] = Cellular Toxicity (caspase-3) Renal Proximal Tubule (AID 667); conditions: renal proximal tubule cells, primary cells freshly taken from rat; Potency: caspase-3 activation; series mostly up to 91.7 µM;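 note: cells exposed to compound for 16 hours at 37 °C before detection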
How it was run: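 Freshly isolated primary rat kidney proximal tubule cells, 1000/well, treated 16 hr at 37 °C, then Caspase-Glo 3/7 luminescence after 1 hr. Normalized to DMSO and 10 uM staurosporine; AC50 from Hill fit.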

[13] = MultiTox-Fluor Cytotoxicity Assay - LYMP1-001 - Dead Cells (AID 946); conditions: LYMP1-001 lymphoblastoid cells, dead-cell protease fluorescence; series mostly up to 92.2 µM; note: potency is the fitted concentration of half-maximal effect
How it was run: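 Seed 2500 LYMP1-001 cells/well, incubate 5 hr at 37 C; add compound, 16 hr at 37 C; add MultiTox-Fluor reagent, 60 min RT; read dead-cell fluorescence Ex/Em=485/520. Normalize to DMSO and 15 uM tetraoctylammonium bromide.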

[14] = MultiTox-Fluor Cytotoxicity Assay - LYMP1-003 - Dead Cells (AID 961); conditions: LYMP1-003 lymphoblastoid cells, dead-cell protease fluorescence; series mostly up to 92.2 µM; note: nearly all actives have a fitted effect of over 70% in size; note: potency is the fitted concentration of half-maximal effect
How it was run: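 LYMP1-003 lymphoblastoid, 2500 cells/well, 5 hr settle then 16 hr cpd at 37 C; MultiTox-Fluor reagent 60 min RT; Ex/Em 485/520 dead-cell signal; norm. DMSO = 0%, 15 uM tetraoctylammonium bromide = 100%; Hill AC50.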

[15] = MultiTox-Fluor Cytotoxicity Assay - LYMP1-003 - Live Cells (AID 962); conditions: LYMP1-003 lymphoblastoid cells, MultiTox-Fluor live-cell protease fluorescence; series mostly up to 92.2 µM; note: potency is the fitted concentration of half-maximal effect
How it was run: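 Live-cell protease activity (GF-AFC substrate, 405/510 nm, 60 min at room temperature) after 16 h, 37 C compound exposure of human lymphoblastoid LYMP1-003 cells; concentration-response fitted to the Hill equation for AC50.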

[16] = Cell Viability - LYMP1-003 - Assay at 24 hr (AID 963); conditions: LYMP1-003 lymphoblastoid cell viability; series mostly up to 92.2 µM;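 note: plate controls were DMSO only for no effect and tetraoctylammonium bromide positive control for full effect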
How it was run: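 Concentration-response qHTS: ATP loss measured by CellTiter-Glo luminescence after 24 h compound exposure at 37 C. Cells were LYMP1-003 human lymphoblastoid, 2500 per well. AC50 derived via standard Hill equation modeling.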

[17] = qHTS Assay for Identification of Small Molecule Inducers of Hypoxia Response (AID 2120; active = well fitted curve in the direction sought with a large enough effect in the signal ratio, with a control signal flat, not every such curve was filed as active; the % refers to the signal ratio; note: potency is the fitted concentration of half-maximal effect; for activation: 0% is about no effect); conditions: hypoxia response reporter cells, beta-lactamase ratio readout; series mostly up to 104 µM
How it was run: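 Reporter induction read as the CCF4 blue/green (460nm/530nm) emission ratio after 2.5 h dye loading at room temperature. ME-180 HRE-beta-lactamase cells received titrated compounds for 17 h at 37 degrees Celsius; AC50 values derived.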

[18] = molecular target: Peroxisome proliferator-activated receptor alpha (Homo sapiens) (UniProt Q07869); test: qHTS assay for small molecule agonists of the peroxisome proliferator-activated receptor alpha (PPARalpha) signaling pathway (AID 651778); conditions: PathHunter PPARalpha complementation, chemiluminescence, 6 h; max response: active compounds read high; note: % of control where 0% means no effect
How it was run: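 Chemiluminescence from complemented enzyme reported PPARalpha activation in cells after 6 hr of compound treatment at 37 C. The detection reagent was incubated for 60 min at room temperature, and compounds were scored as agonists.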

[19] = qHTS assay for small molecule agonists of the antioxidant response element (ARE) signaling pathway measured by Nrf2-dependant transcriptional activity - cell viability counter screen (AID 720653; active = well fitted curve in the direction sought with a large enough effect in the repeat runs; an effect the other way counts as inactive or inconclusive; note: potency is the fitted concentration of half-maximal effect; for max response: % is set by controls: 0 for no effect and ±100 for the full control effect); conditions: ARE-bla HepG2 viability, CellTiter-Glo ATP luminescence, 16 h; max response: active compounds read low
How it was run: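 Cytotoxicity counter screen: intracellular ATP quantified by CellTiter-Glo luminescence in the same ARE-bla HepG2 plates, after 16 h compound exposure and a 2 h beta-lactamase substrate step.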

[20] = qHTS assay for cell viability of the p53RE-bla HCT-116 cell line (AID 743292); conditions: p53RE-bla HCT-116 viability, ATP luminescence, 16 h; series mostly up to 95 µM; note: % is set by controls: 0 for no effect and ±100 for the full control effect; nearly all actives have a fitted effect of over 55% in size
How it was run: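 ATP-based luminescence, 16 h compound exposure at 37 C, p53RE-bla HCT-116 cells at 4,000/well.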

Peroxisome proliferator-activated receptor alpha (Homo sapiens), sequence (Q07869 whole entry, looked up): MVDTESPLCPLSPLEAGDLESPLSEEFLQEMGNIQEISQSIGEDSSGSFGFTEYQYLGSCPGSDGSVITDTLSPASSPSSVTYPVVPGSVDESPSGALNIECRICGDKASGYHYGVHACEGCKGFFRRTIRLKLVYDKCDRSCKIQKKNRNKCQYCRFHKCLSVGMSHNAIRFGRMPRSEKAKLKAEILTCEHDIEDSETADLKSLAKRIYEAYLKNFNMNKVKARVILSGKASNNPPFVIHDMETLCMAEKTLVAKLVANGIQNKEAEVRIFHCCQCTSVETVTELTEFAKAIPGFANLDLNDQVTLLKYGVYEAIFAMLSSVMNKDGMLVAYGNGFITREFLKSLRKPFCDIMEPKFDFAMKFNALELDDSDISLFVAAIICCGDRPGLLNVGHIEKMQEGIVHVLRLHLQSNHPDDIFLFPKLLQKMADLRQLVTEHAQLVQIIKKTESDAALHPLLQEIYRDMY

Cc1c(N)cccc1Cl
inactive: Potency [1] > 92 µM | Potency [2] | Potency [3] | Potency [4] | Potency [5] | outcome [6] | outcome [7] | outcome [8] | Potency [9] | outcome [10] | outcome [11] | Potency [12] | Potency [13] | Potency [14] | Potency [15] | Potency [16] | Potency [17] | max response [18] -2.61% | max response [19] -6.28% | Potency [20]

C[C@@H]1CC2(OC(O)[C@]3(C)O[C@H]23)O[C@H]2C[C@@]3(C)[C@@H]4CC[C@H]5C(C)(C)C(O[C@@H]6OC[C@@H](O)[C@H](O)[C@H]6O)CC[C@@]56C[C@@]46CC[C@]3(C)[C@@H]12 (stereo not given in full)
inactive: Potency [1] > 92 µM | Potency [2] | Potency [4] | Potency [5] | outcome [10] | Potency [13] | Potency [14] | Potency [15] | Potency [16] | Potency [17] | max response [18] 6.75% | Potency [20]
active: Potency [3] 31.6 µM | Potency [19] 70.8 µM

C=C1CC[C@H](O)C/C1=C/C=C1\CCC[C@]2(C)[C@@H]([C@H](C)CCCC(C)C)CC[C@@H]12
inactive: Potency [3] | Potency [4] | outcome [6] | outcome [10] | outcome [11] | Potency [17] | max response [18] -0.403% | max response [19] -9.05%
active: Potency [2] 39.8 µM | Potency [5] 31.6 µM | Potency [13] 39.8 µM | Potency [14] 39.8 µM | Potency [15] 50.1 µM

C/C=C/C=C/C=O
inactive: Potency [1] > 92 µM | Potency [2] | Potency [3] | Potency [4] | Potency [5] | outcome [6] | outcome [7] | outcome [8] | Potency [9] | outcome [10] | outcome [11] | Potency [12] | Potency [13] | Potency [15] | Potency [16] | Potency [17] | max response [18] -0.84% | max response [19] -19.3% | Potency [20]

NC(=O)c1ccc([N+](=O)[O-])cc1
inactive: Potency [1] > 92 µM | Potency [2] | Potency [3] | Potency [4] | Potency [5] | outcome [6] | outcome [7] | outcome [8] | Potency [9] | outcome [10] | outcome [11] | Potency [12] | Potency [13] | Potency [14] | Potency [15] | Potency [16] | Potency [17] | max response [18] -2.18% | max response [19] 5.8% | Potency [20]

CCN(CC)c1ccc2c(C)cc(=O)oc2c1
active: Potency [17] 44.7 µM
inactive: Potency [1] > 92 µM | Potency [2] | Potency [3] | Potency [4] | Potency [5] | outcome [6] | outcome [7] | outcome [8] | Potency [9] | outcome [10] | outcome [11] | Potency [12] | Potency [13] | Potency [14] | Potency [15] | Potency [16] | max response [18] -3.98% | max response [19] -2.1% | Potency [20]

CCCCCCCC/C=C\CCCCCCCC(=O)N(CCO)CCO
inactive: Potency [1] > 92 µM | Potency [3] | Potency [4] | Potency [5] | outcome [6] | outcome [7] | outcome [8] | outcome [10] | outcome [11] | Potency [12] | Potency [13] | Potency [14] | Potency [15] | Potency [16] | Potency [17] | max response [18] 28.4% | max response [19] -24.9% | Potency [20]
active: Potency [2] 39.8 µM
